Test results published in article PMC10156912.

Legend:
PHD finger protein 12 = PHD finger protein 12 (UniProt Q96QT6); assay: other; cross-linking mass spectrometry; other
Histone deacetylase 2 = Histone deacetylase 2 (UniProt Q92769); assay: cross-link between two proteins; cross-linking mass spectrometry
Histone deacetylase 2, sequence (Q92769 whole entry): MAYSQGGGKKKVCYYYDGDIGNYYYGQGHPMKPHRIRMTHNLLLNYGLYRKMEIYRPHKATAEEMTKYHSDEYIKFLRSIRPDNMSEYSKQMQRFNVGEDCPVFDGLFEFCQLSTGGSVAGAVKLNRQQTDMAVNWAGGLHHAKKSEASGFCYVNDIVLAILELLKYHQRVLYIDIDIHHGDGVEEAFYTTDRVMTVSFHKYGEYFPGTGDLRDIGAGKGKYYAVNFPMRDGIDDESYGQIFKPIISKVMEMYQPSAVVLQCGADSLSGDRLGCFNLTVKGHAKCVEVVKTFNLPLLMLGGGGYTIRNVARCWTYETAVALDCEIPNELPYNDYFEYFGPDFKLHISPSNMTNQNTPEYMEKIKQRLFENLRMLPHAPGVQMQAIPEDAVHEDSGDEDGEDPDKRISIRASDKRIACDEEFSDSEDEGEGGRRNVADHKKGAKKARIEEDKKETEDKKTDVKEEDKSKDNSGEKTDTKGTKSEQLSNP

PHD finger protein 12, sequence (Q96QT6 whole entry): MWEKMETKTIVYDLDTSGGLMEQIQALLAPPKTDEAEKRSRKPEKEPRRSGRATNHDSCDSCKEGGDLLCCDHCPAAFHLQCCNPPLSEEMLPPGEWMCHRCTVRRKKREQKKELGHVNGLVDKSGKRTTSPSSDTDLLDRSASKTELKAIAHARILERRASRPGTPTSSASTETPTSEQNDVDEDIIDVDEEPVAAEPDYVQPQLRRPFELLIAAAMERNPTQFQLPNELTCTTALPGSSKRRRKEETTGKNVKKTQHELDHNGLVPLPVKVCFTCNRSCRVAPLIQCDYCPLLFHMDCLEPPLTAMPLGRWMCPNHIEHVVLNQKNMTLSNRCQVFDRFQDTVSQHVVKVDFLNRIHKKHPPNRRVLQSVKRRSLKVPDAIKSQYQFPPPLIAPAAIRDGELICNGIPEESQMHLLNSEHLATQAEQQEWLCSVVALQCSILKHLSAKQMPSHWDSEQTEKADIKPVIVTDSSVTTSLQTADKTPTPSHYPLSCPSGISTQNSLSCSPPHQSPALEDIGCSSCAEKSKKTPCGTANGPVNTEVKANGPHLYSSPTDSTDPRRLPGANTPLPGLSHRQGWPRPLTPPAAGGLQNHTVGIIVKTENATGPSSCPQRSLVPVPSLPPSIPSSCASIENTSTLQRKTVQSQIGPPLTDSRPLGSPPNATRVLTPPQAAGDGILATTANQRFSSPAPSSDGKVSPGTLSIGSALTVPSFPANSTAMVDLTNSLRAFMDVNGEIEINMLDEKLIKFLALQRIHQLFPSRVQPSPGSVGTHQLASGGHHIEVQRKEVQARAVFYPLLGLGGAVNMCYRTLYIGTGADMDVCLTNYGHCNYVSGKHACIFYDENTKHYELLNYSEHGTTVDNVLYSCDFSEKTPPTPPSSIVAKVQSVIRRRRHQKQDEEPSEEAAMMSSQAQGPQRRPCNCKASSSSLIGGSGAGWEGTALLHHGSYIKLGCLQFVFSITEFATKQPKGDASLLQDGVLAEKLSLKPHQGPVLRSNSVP

## Paired amphipathic helix protein Sin3b, O75182
PHD finger protein 12
  listed as a hit: yes
Histone deacetylase 2
  listed as a hit: yes
